This passage reports activation and Potency results from PubChem BioAssay (NCATS).

Inconclusive results are not listed. Values without a mark were called inactive. The source made the active and inactive calls. The call rests on the fitted dose curve; in most records, active means well fitted activation curve with a large enough effect; inconclusive means small, poorly fitted or top-dose-only effect; inactive means no such curve, though single readings can be large or run the other way. Square brackets hold non-standard residues; d marks the D form. Peptide text beside a SMILES is read from it. ξ: configuration not given here. ξPhe(βξ-Me) = CC(c1ccccc1)C(N)C(=O)O; GABA = NCCCC(=O)O
Potency means the concentration at half of the fitted maximal effect.

Cellular tumor antigen p53 (Homo sapiens), sequence (P04637 whole entry, looked up): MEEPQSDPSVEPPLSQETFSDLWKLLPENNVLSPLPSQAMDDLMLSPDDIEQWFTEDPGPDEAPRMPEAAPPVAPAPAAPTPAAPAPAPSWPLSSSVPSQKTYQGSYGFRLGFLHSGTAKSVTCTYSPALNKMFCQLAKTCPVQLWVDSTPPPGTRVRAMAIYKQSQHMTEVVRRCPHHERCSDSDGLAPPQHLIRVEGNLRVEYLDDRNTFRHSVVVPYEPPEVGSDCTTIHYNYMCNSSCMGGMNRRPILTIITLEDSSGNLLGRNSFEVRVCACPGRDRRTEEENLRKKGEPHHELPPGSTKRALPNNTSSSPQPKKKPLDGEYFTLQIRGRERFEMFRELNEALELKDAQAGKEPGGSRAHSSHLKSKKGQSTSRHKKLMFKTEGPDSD

The target in this test is Cellular tumor antigen p53 (Homo sapiens) (UniProt P04637). As to the kind of experiment: Primary qHTS for small molecule compounds that upregulate eGFP-tagged delta133p53alpha (in N-terminal) cells. (AID 2060322). Further: nearly all actives have a fitted effect of over 75% in size.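 On activation: series mostly up to about 56 µM; 0% = DMSO vehicle and 100% = reference activator.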 Conditions: NCI-H358 eGFP-delta133p53alpha fluorescence, 24 h; activation: stronger effect = higher value. The procedure, abridged:
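NCI-H358 cells pre-induced 24 h with 10 ng/ml doxycycline for eGFP-delta133p53alpha, plated dox-free and exposed 24 h at 37C to titrated compounds. Fixed, Hoechst-stained; gated GFP peak intensity by laser scanning cytometry, normalized to DMSO (0%) and 57.5 uM 5-azacytidine (100%).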
(qHTS replaces the single test concentration by a dilution series.)
For the molecule `C#C[C@]1(OC(C)=O)CC[C@H]2[C@@H]3CCC4=C[C@@H](OC(C)=O)CC[C@@H]4[C@H]3CC[C@@]21C`, the activation is 6.33%.

Regarding `CC1(C)CC2C(C1)C1(C)CCC13OC3(CO)C2O` (configuration not stated), the activation is -14.3%.

As to `O=C(O)Cc1ccccc1Oc1ccc(Cl)cc1Cl`, the activation is -3.35%.

Take `C=C[C@H]1[C@H](O[C@@H]2O[C@H](CO)[C@@H](O)[C@H](O)[C@H]2O)OC=C(C(=O)OC)[C@H]1C[C@@H]1N[C@H](C(=O)O)Cc2c1[nH]c1ccccc21`: the activation was -4.58%.

With `CC(C(=O)O)c1ccc(/C=C2\CCCCC2=O)cc1` (configuration not stated), the activation is -13.4%.

For the molecule `C=C1C(=O)O[C@@H]2[C@H]1[C@H](O)C[C@]1(C)[C@@H](O)CC=C(C)[C@@H]21`, the Potency is 15.1 µM (active).

In the case of `CC1CCC2(OC1)OC1CC3C4CC=C5CC(O)CC(O[C@@H]6OC[C@@H](O)[C@H](O)[C@H]6O)C5(C)C4CCC3(C)C1(O)C2C` (some centres not stated), the activation was 16.8%.

Take `CC(=O)N[C@H]1CCN(c2ccc(C3=NOC(CN[S+](=O)([O-])C(C)C)C3)cc2F)C1` (some centres not stated): the activation was 11.7%.

As for `C=C1C(=O)O[C@@H]2[C@H]3C(C)=CC(=O)C3=C(C)[C@@H](OC(=O)/C(C)=C\C)[C@H](O)[C@@H]12`, the Potency is 16.6 µM (active).

Regarding `C[C@H]1[C@H](C)CC[C@]2(C(=O)O)CC[C@]3(C(=O)O)C(=CCC4[C@@]5(C)CC[C@H](O[C@@H]6O[C@@H](C)[C@H](O)[C@@H](O)[C@H]6O)C(C)(C)C5CC[C@]43C)[C@H]12` (some centres not stated), the activation is -4.58%.

Consider `C=C(C(=O)O)C1CC(O)C2(C)CCCC(C)(O)C2C1` (configuration not stated), for which the activation is 1.53%.

On to `CC1=CC(=O)OC(C)(CC(C)(O)C(=O)O)C1` (configuration not stated), for which the activation is -15.3%.

Regarding `CC1CCC2C(C(=O)O)=CC3CC(C)(C)CC132` (configuration not stated), the activation was 2.29%.

With `COCC(c1ccc(C(F)(F)F)cc1)N1CCN(C2(C)CCN(C(=O)c3c(C)ncnc3C)CC2)CC1C` (configuration not stated), the activation was 12.4%.

Take `NC(=O)[C@H]1CCCCc2c1[nH]c1ccc(Cl)cc21`: the activation was 15%.

Regarding `CC1NC(=O)CCCNC(=O)C(Cc2c[nH]c3ccccc23)NC(=O)C(C)NC(=O)C(C(C)C)NC(=O)C(C(C)c2ccccc2)NC(=O)C(C(C)C)NC1=O` (stereo not drawn) (cyclo([GABA]AV[ξPhe(βξ-Me)]VAW); configuration not given here), the activation was 6.11%.

Consider `C/C(=C\CCC(C)(O)c1ccc(C)cc1)C(=O)O` (configuration not stated), for which the activation is -12.2%.

As to `CC1(C)CCC2(C(=O)OC3OCC(O)C(O)C3O)CCC3(C)C(=CCC4C5(C)CC(O)C(OC6OC(COC7OCC(O)C(O)C7O)C(O)C(O)C6O)C(C)(C)C5CCC43C)C2C1` (configuration not stated), the activation is 4.46%.

Regarding `C=C1C[C@@]23CCC4[C@@](C)(CCC[C@@]4(C)C(=O)OC)C2CC[C@@H]1C3` (some centres not stated), the activation was -32.8%.

`C=C(C)C1CCC2(C(=O)O)CCC3(C(=O)O)C(CCC4C5(C)CCC(O)C(C)(C(=O)O)C5CCC43C)C12` (configuration not stated): the activation is -3.82%.

As to `CC1=C(C)C(=O)OC(C(C)C2C(O)CC3C4C5OC5C5(O)CC(OC6OC(CO)C(OC7OC(C)C(O)C(O)C7O)C(O)C6O)CC(O)C5(C)C4CCC32C)C1` (configuration not stated), the activation is -6.87%.

Regarding `CC1CC(C(O)C(C)(C)O)OC2CC3(C)C4(C)CCC5C(C)(C)C(=O)CCC5(C)C4CCC3(O)C12O` (configuration not stated), the activation was -11.5%.

Regarding `CC1OC(O[C@@H]2[C@H](O)[C@@H](OC3OC(CO)C(O)C(O)C3O)[C@H](OC(=O)[C@]34CCC(C)(C)C[C@H]3C3=CCC5[C@@]6(C)CC[C@H](O[C@@H]7O[C@H](C(=O)O)[C@@H](O)[C@H](O[C@@H]8OC[C@@H](O)[C@H](O)[C@H]8O)[C@H]7O[C@@H]7O[C@H](CO)[C@H](O)[C@H](O)[C@H]7O)[C@@](C)(C=O)C6CC[C@@]5(C)[C@]3(C)C[C@H]4O)O[C@@H]2C)C(O)C(O)C1OC1OCC(O)C(O)C1O` (some centres not stated), the activation is 5.34%.

Turning to `C/C(=C\C(=O)C(C)C1CCC2C3=C(CCC21C)C1(C)CCC(=O)C(C)(C)C1(O)CC3)C(C)(C)O` (configuration not stated), the activation is -16.8%.

With `CC(C)=C1C[C@@]2(C)C(=CC1=O)CC[C@@H](OC(=O)/C(C)=C/CO)[C@@H]2C`, the activation was 5.34%.

For `C=C1C(=O)O[C@@H]2C[C@]3(C)[C@@H](CCC(C)=O)[C@@H]3C[C@H]12`, the activation was 5.36%.

As for `COC(=O)C[C@H]1C(C)(C)[C@H](OC(=O)C(C)C)[C@@]2(O)C(=O)[C@]1(C)C1CC[C@]3(C)C(CC(=O)O[C@H]3c3ccoc3)[C@]13O[C@@H]32` (some centres not stated), the activation was -17.6%.
